Rows were chosen to be rich in hits. Some 8% of all compounds tested hit in one or more screens of this group.
MARV entry inh – qHTS for inhibitors of binding or entry into cells for Marburg Virus. Marburg virus pseudotyped entry inhibition, cell reporter. Potency, µM (titrated, usually from 37.8 µM), without a hit: top-dose activity change, negative = inhibition, actives largely listed as inhibitors. 300,000 tested, 1.8% active. AID 540276, 2011; calls by dose curve; tested in HEK293 cells; further: potency means the concentration at half of the fitted maximal effect; on the % scale 0 is the no-effect control and ±100 the full control effect
SARS PLP yeast – qHTS of Yeast-based Assay for SARS-CoV PLP. S. cerevisiae expressing SARS-CoV PLpro, growth rescue. Potency, µM (titrated, usually from 32.9 µM), without a hit: at the highest dose activity, positive = growth rescue, most hits filed as activators. 330,000 tested, 0.19% active. AID 485353, 2010; calls by dose curve; further: potency means the concentration at half of the fitted maximal effect; 0% is about no effect; nearly all actives have a fitted effect of over 55% in size
Lassa entry inh – qHTS for Inhibitors of binding or entry into cells for Lassa Virus; Potency, µM (top dose mostly 37.9 µM), without a hit: at the highest dose activity change, negative = inhibition, actives largely listed as inhibitors; Lassa virus pseudotype entry inhibition, cell reporter; AID 540256, 2011; 300,000 tested, 1.2% active; calls by dose curve; tested in HEK293 cells; further: potency means the concentration at half of the fitted maximal effect; on the % scale 0 is the no-effect control and ±100 the full control effect; nearly all actives have a fitted effect of over 50% in size
FMDV antiviral – High Throughput Screening for Foot and Mouth Disease Virus Antivirals | FMDV antiviral cell-based qHTS | Potency, µM (series often up to 57.9 µM), without a hit: at the highest dose activity change, negative = inhibition, actives largely listed as inhibitors | 410,000 tested, 1.2% active | AID 1159524, 2015; calls by dose curve; tested in HEK293T cells; further: read-out not given here; potency means the concentration at half of the fitted maximal effect; on the % scale 0 is the no-effect control and ±100 the full control effect; nearly all actives have a fitted effect of over 45% in size
HCMV inh – qHTS Assay for inhibitors of the human cytomegalovirus (HCMV). AID 1259415, 2018. 410,000 tested, 4.5% active. activity change, negative = inhibition, % at 57.5 µM. HFF cells, HCMV-luciferase reporter, 72 h; hits give low values; in the data active means activity change below about -60%; inconclusive means no clear call, values can overlap the other calls; inactive means above about -39%; further: on the % scale 0 is the no-effect control and ±100 the full control effect
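Two-dose cell screen: HFF monolayers treated with compounds and infected with luciferase-expressing HCMV at 1 PFU/cell, 72 h at 37C, then lysed for luciferase measurement.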
HCV inh – qHTS Assay for Inhibitors of Hepatitis C Virus (HCV). Huh7.5.1 HCVcc-Cre infection, luciferase reporter, 44 h. Potency, µM (highest dose often 41.8 µM), inactives show at the top dose activity change, negative = inhibition, hits mostly inhibitors. 340,000 tested, 3.4% active. AID 651820, 2012; active means well fitted inhibition curve with a large enough effect; inconclusive means small, poorly fitted or top-dose-only effect, or another doubt; inactive means no such curve, though single readings can be large or run the other way; further: potency means the concentration at half of the fitted maximal effect; on the % scale 0 is the no-effect control and ±100 the full control effect
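Infectious HCVcc-Cre (~0.5 moi) was added to cells just after compound, with cells seeded 4 h earlier at 1,000 per well. Luciferase activity after 44 h culture reported infection; substrate was incubated 15 min at room temperature before reading.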
Active calls of the source: *; [ ] = another dose, or the depositor's remark.

O=C(/C=C/c1ccc(O)c(O)c1)NC(=O)c1ccccc1O was read as SARS PLP yeast 4.5%, FMDV antiviral 24.6%, HCMV inh 64.1 and HCV inh -29.1%.
CCOC(=O)c1cccc(NC(=O)c2ccc3snnc3c2)c1 was read as MARV entry inh 28.8%[46.1 µM], Lassa entry inh inconclusive, FMDV antiviral -0.1% and HCMV inh 27.7.
Screening COc1ccc(NC(=O)CC2C(=O)N(c3ccccc3)C(=O)N2CCc2sccc2C)cc1 (stereo not given) returned MARV entry inh -28.2%[46.1 µM], Lassa entry inh inconclusive, FMDV antiviral 9.5% and HCMV inh 2.2.
For NCC12CC3CC(C1)CC(CN)(C3)C2 the results were MARV entry inh 18.3µM*, SARS PLP yeast 13.7%, Lassa entry inh -11.8%, FMDV antiviral -15.7%, HCMV inh -5.2 and HCV inh -1.0%.
For CCCS(=O)(=O)N1CCC(C(=O)NCCOC)CC1 the results were Lassa entry inh 18.5%[46.1 µM], FMDV antiviral 0.0% and HCMV inh 15.5.
`O=C(CCCc1ccccc1)NCCN1CCOCC1` gave MARV entry inh 24.4%, SARS PLP yeast 8.0%, Lassa entry inh 2.3%, FMDV antiviral 16.3%, HCMV inh -100.4* and HCV inh 20.1%.
Screening CC(=O)Oc1ccccc1/C=C1\CCOC1=O returned MARV entry inh -17.0%, SARS PLP yeast -2.2%, Lassa entry inh 0.0%, HCMV inh -62.4* and HCV inh 12.8%.
N#Cc1ccc(-c2csc(NNC(=O)c3ccccc3)n2)cc1 was read as MARV entry inh 10µM*, SARS PLP yeast -2.1%, Lassa entry inh inconclusive, FMDV antiviral -12.6%, HCMV inh -31.4 and HCV inh -18.8%.
Screening CCOC(=O)N1CCc2c(sc3c2c(=O)n(Cc2ccccc2)c(=O)n3Cc2ccccc2Cl)C1 returned MARV entry inh 3.5%[46.1 µM], Lassa entry inh 3.1%[46.1 µM], FMDV antiviral inconclusive and HCMV inh -39.0.
CCOc1ccccc1NC(=O)c1c(NC(=O)C(C)Oc2ccc(Cl)cc2)sc2c1CCCCC2 (stereo not given) was read as Lassa entry inh 9.7%[46.1 µM], FMDV antiviral 0.0% and HCMV inh -30.8.
Screening O=C(OCc1ccccc1)c1cccnc1 returned HCMV inh 1.6.
For COc1ccc(OC)c(NC(=O)c2cnn(-c3ccc(C)cc3)c2C2CCNCC2)c1 the results were Lassa entry inh 7.3%[46.1 µM], FMDV antiviral -2.2% and HCMV inh -17.2.
`COCCCNC(=O)CC1C[C@H](C(=O)N2CCCCC2)[C@@]2(CCc3ccccc3)c3[nH]c4ccc(OC)cc4c3CCN2C1=O` (stereo not given in full) gave MARV entry inh 1.2%, SARS PLP yeast 20.1%, FMDV antiviral 7.1%, HCMV inh -26.0 and HCV inh 18.9%.
For CCCCC[C@H](C)N1C[C@@H](COCc2ccccc2)Oc2cc(N3CC[C@H](N(C)C)C3)ccc2S1(=O)=O the results were FMDV antiviral -14.9% and HCMV inh inconclusive.
Screening CCN(CC)CCNC(=O)C(=O)NCC(c1cccnc1)N1CCN(c2ccccc2)CC1 (stereo not given) returned Lassa entry inh 1.7%[46.1 µM], FMDV antiviral -15.9% and HCMV inh 6.7.
CCc1cc(CNC(=O)c2ccc3nc(Cc4ccc(OC)c(OC)c4)oc3c2)on1 was read as SARS PLP yeast 4.2%, FMDV antiviral -21.1%, HCMV inh -14.6 and HCV inh 4.47µM*.
For Fc1cccc(/C=N/Nc2nncc3ccccc23)c1 the results were SARS PLP yeast -6.7%, FMDV antiviral -5.6%, HCMV inh 200.8 and HCV inh 3.5%.
CC(C)c1ccc(N(C(=O)c2csnn2)C(C(=O)NC2CCCC2)c2cccnc2)cc1 (stereo not given) was read as MARV entry inh -9.0%[46.1 µM], SARS PLP yeast -1.9%, Lassa entry inh 1.58µM*, FMDV antiviral 1.2%, HCMV inh -20.1 and HCV inh 0.8%.
For COc1ccc(NC(=O)Cc2ccc(Cl)cc2)cc1S(=O)(=O)N1CCCCC1 the results were SARS PLP yeast 1.3%, FMDV antiviral -3.5%, HCMV inh inconclusive and HCV inh 14.1µM*.
Screening CCc1nc2ccccc2c(C(=O)Oc2cccc3cccnc23)c1C returned MARV entry inh 6.5%, SARS PLP yeast 8.7%, Lassa entry inh 1.2%, FMDV antiviral -11.5%, HCMV inh 26.8 and HCV inh 2.24µM*.
CCCn1cc(S(=O)(=O)c2ccc(F)cc2)c(=O)c2cc(OCC)ccc21 was read as SARS PLP yeast 2.7%, FMDV antiviral -2.9%, HCMV inh -67.3* and HCV inh -23.6%.
Screening CSc1ccc(-c2sc(Nc3ccccc3)n[n+]2-c2ccccc2)cc1 returned SARS PLP yeast -2.2%, FMDV antiviral -13.0% and HCV inh -30.0%.
`COc1cccc(Nc2ccc3cc(S(=O)(=O)N4CCC(C)CC4)ccc3n2)c1` gave Lassa entry inh -28.5%[46.1 µM], FMDV antiviral -15.0% and HCMV inh -86.7*.
Screening COc1ccc(N2CCN(C(=O)C3CCN(S(=O)(=O)c4cnc[nH]4)CC3)CC2)cc1 returned MARV entry inh 7.0%[46.1 µM], Lassa entry inh inconclusive, FMDV antiviral 2.6% and HCMV inh 7.5.
`CCC(=O)N1CCC1(C)C(=O)Nc1ccc(OC(F)F)cc1` (stereo not given) gave FMDV antiviral -10.4% and HCMV inh -63.3*.
For Clc1cc2cccnc2c2ncccc12 the results were SARS PLP yeast 7.9%, FMDV antiviral -15.3%, HCMV inh -95.7* and HCV inh 2.82µM*.
`C[n+]1c(-c2ccccc2)sc2ccccc21` gave SARS PLP yeast -5.5%, FMDV antiviral -2.0%, HCMV inh -21.9 and HCV inh -16.6%.
`O=C(c1ccccc1[N+](=O)[O-])N1CCC[C@@H]1c1noc2ccccc12` gave HCMV inh -61.6*.
Screening Cc1n[nH]c(=O)c2c(NC(=O)CSc3nn(-c4ccccc4)c(=S)s3)oc(C)c12 returned MARV entry inh -7.0%, SARS PLP yeast -1.5%, Lassa entry inh -2.8%, FMDV antiviral -5.4%, HCMV inh -98.5* and HCV inh 19.5%.
Cc1c(C(=O)N2CCOCC2)oc2c1-c1nn(CC(=O)NCc3cccc(Cl)c3)cc1CC2 was read as Lassa entry inh -30.1%[46.1 µM], FMDV antiviral inconclusive and HCMV inh inconclusive.
